From PubChem BioAssay (NCATS)
Results filed as inconclusive are left out. Active and inactive are the calls of the source. Calls come from the whole dose curve; as a rule, active = well fitted inhibition curve with a large enough effect; inconclusive = small, poorly fitted or top-dose-only effect; inactive = flat fitted curve, though single readings scatter.

Columns and labels:
PC49 = test: qHTS profiling for inhibitors of Plasmodium falciparum proliferation (AID 504749); note: potency is the fitted concentration of half-maximal effect; details: P. falciparum in erythrocytes, SYBR Green DNA, 72 h; series mostly up to 28.7 µM
In short: (§1)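 Readout was DNA-dye fluorescence from lysed cultures, ex 485/em 535 nm. Parasitized red cells had grown 72 h with compound; data scaled between 0.29 uM artemisinin and DMSO wells and corrected using vehicle-only plates.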

SC27B = test: as above; details: P. falciparum in erythrocytes, SYBR Green DNA, 72 h; series mostly up to 28.7 µM
In short: as §1

TAB109 = test: as above; details: P. falciparum in erythrocytes, SYBR Green DNA, 72 h; series mostly up to 28.7 µM
In short: as §1

TAB113 = test: as above; details: P. falciparum in erythrocytes, SYBR Green DNA, 72 h; series mostly up to 28.7 µM
In short: as §1

TAB165 = test: as above; details: P. falciparum in erythrocytes, SYBR Green DNA, 72 h; series mostly up to 28.7 µM
In short: as §1

W2 = test: as above; details: P. falciparum in erythrocytes, SYBR Green DNA, 72 h; series mostly up to 28.7 µM
In short: as §1

CRL-7250 = normal cell line; test: Cytotoxic Profiling of Annotated Libraries Using Quantitative High-Throughput Screening (AID 1296008); details: Five cell lines viability, CellTiter-Glo ATP luminescence, 48-72 h; stronger effect = lower value; for max response: % is set by controls: 0 for no effect and ±100 for the full control effect
In short: (§2)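 Cells exposed to compounds for 48 or 72 hr at 37 degrees Celsius. Viability read as ATP-coupled luminescence with CellTiter-Glo after 10 min at room temperature.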

HEK293 = test: as above; details: Five cell lines viability, CellTiter-Glo ATP luminescence, 48-72 h; stronger effect = lower value
In short: as §2

HaCat [1] = test: as above; details: Five cell lines viability, CellTiter-Glo ATP luminescence, 48-72 h; stronger effect = lower value
In short: as §2

KB-3-1 = test: as above; details: Five cell lines viability, CellTiter-Glo ATP luminescence, 48-72 h, stronger effect = lower value
In short: as §2

NIH3T3 = test: as above; details: Five cell lines viability, CellTiter-Glo ATP luminescence, 48-72 h; stronger effect = lower value
In short: as §2

HACAT [2] = test: qHTS assay to identify novel small-molecules to repurpose for Merkel cell carcinoma treatment (AID 1296009); details: MCC and control cell lines, CellTiter-Glo viability, 72 h; at 44.8 µM (top of the series) unless noted
In short: (§3)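 Cells were incubated with compound for 72 hr at 37 degree celsius before CellTiter-Glo addition. Luminescence was normalized with no-cell wells as full cytotoxicity and DMSO as baseline.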

MCC-13 = test: as above; details: MCC and control cell lines, CellTiter-Glo viability, 72 h; series mostly up to 46 µM
In short: as §3

MCC-26 = test: as above; details: MCC and control cell lines, CellTiter-Glo viability, 72 h; series mostly up to 46 µM
In short: as §3

MKL-1 = test: as above; details: MCC and control cell lines, CellTiter-Glo viability, 72 h; series mostly up to 46 µM
In short: as §3

MKL-2 = test: as above; details: MCC and control cell lines, CellTiter-Glo viability, 72 h; series mostly up to 46 µM
In short: as §3

UISO = test: as above; details: MCC and control cell lines, CellTiter-Glo viability, 72 h; series mostly up to 46 µM
In short: as §3

WaGa = test: as above; details: MCC and control cell lines, CellTiter-Glo viability, 72 h; series mostly up to 46 µM
In short: as §3

HEK293T = test: as above; details: MCC and control cell lines, CellTiter-Glo viability, 72 h; at 44.8 µM (top of the series) unless noted
In short: as §3
Note: nearly all actives have a fitted effect of over 60% in size.

CNc1c2c(nn1C)CCCC2
inactive: Potency (PC49) | Potency (SC27B) | Potency (TAB109) | Potency (TAB113) | Potency (TAB165) | Potency (W2) | max response (CRL-7250) 2.3% | max response (HEK293) -6.59% | outcome (HaCat [1]) | max response (KB-3-1) -8.03% | max response (NIH3T3) 4.21% | outcome (HACAT [2]) | outcome (MCC-13) | outcome (MCC-26) | outcome (MKL-1) | outcome (MKL-2) | outcome (UISO) | outcome (WaGa)

C/C=C1\[C@H]2C=C(C)C[C@]1(N)c1ccc(=O)[nH]c1C2
inactive: max response (CRL-7250) -0.0215% | outcome (HEK293) | max response (HaCat [1]) 4.06% | max response (KB-3-1) -3.64% | max response (NIH3T3) -4.73% | outcome (HEK293T) | outcome (MCC-13) | outcome (MCC-26) | outcome (MKL-1) | outcome (MKL-2) | outcome (UISO) | outcome (WaGa)

O=C(O)COC(=O)Cc1ccccc1Nc1c(Cl)cccc1Cl
inactive: Potency (PC49) | Potency (SC27B) | Potency (TAB109) | Potency (TAB113) | Potency (TAB165) | Potency (W2) | outcome (CRL-7250) | max response (HEK293) -1.3% | outcome (HaCat [1]) | max response (KB-3-1) 5.03% | max response (NIH3T3) 1.68% | outcome (HACAT [2]) | outcome (MCC-13) | outcome (MCC-26) | outcome (MKL-1) | outcome (MKL-2) | outcome (UISO) | outcome (WaGa)

CN1C[C@@H]2C[C@H]1CN2c1cc2c(cc1F)c(=O)c(C(=O)O)cn2C1CC1
active: Potency (W2) 0.953 µM
inactive: Potency (PC49) | Potency (TAB113) | max response (CRL-7250) 2.35% | max response (HEK293) -22.9% | outcome (HaCat [1]) | max response (KB-3-1) -8.4% | max response (NIH3T3) -10.1% | outcome (HACAT [2]) inactive [at 17.4 µM] | outcome (MCC-13) | outcome (MCC-26) | outcome (MKL-1) | outcome (MKL-2) | outcome (UISO) | outcome (WaGa)

Nc1c2c(nc3c1CCC3)CCCC2
inactive: outcome (CRL-7250) | max response (HEK293) -2.02% | outcome (HaCat [1]) | max response (KB-3-1) -0.45% | max response (NIH3T3) 0.339% | outcome (HACAT [2]) | outcome (MCC-13) | outcome (MCC-26) | outcome (MKL-1) | outcome (MKL-2) | outcome (UISO) | outcome (WaGa)
active: Potency (TAB165) 11.2 µM

Cc1cccc(C)c1NC(=O)CC12CCCN1CCC2
inactive: Potency (PC49) | Potency (SC27B) | Potency (TAB109) | Potency (TAB113) | Potency (TAB165) | max response (CRL-7250) 2.63% | outcome (HEK293) | max response (HaCat [1]) -12.5% | max response (KB-3-1) -0.628% | max response (NIH3T3) -1.1% | outcome (HEK293T) | outcome (MCC-13) | outcome (MCC-26) | outcome (MKL-1) | outcome (MKL-2) | outcome (UISO) | outcome (WaGa)

NCC1CCC(C(=O)Oc2ccc(CCC(=O)O)cc2)CC1 (stereo unspecified)
inactive: Potency (PC49) | Potency (SC27B) | Potency (TAB109) | Potency (TAB113) | Potency (TAB165) | Potency (W2) | max response (CRL-7250) -11.6% | max response (HEK293) -1.47% | outcome (HaCat [1]) | max response (KB-3-1) -7.85% | max response (NIH3T3) -0.473% | outcome (HACAT [2]) | outcome (MCC-13) | outcome (MCC-26) | outcome (MKL-1) | outcome (MKL-2) | outcome (UISO) | outcome (WaGa)
